# CHO-K1 Ca ag = counter-screen for M1 agonists: effect in parental CHO-K1 cells; activation, % at 3 µM; Fluo-8 calcium fluorescence; scaled to maximal ATP response, vehicle zero; 360,000 tested, 0.48% active; in the data active = activation above about 15%;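 note: untransfected CHO-K1 host cells lacking M1 receptor as counterscreen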
# M1 PAM = human M1 muscarinic receptor positive allosteric modulators, primary screen, CHO-K1 cells, Fluo-8 calcium fluorescence, 1536-well; CHO-K1 hM1, ACh EC20; 0% = ACh EC20, 100% = maximal ACh; activation, % at 3 µM; 360,000 tested, 0.088% active; in the data active = activation above about 19%, passing the limit was not always enough
# Target sequence (P11229 whole entry, looked up): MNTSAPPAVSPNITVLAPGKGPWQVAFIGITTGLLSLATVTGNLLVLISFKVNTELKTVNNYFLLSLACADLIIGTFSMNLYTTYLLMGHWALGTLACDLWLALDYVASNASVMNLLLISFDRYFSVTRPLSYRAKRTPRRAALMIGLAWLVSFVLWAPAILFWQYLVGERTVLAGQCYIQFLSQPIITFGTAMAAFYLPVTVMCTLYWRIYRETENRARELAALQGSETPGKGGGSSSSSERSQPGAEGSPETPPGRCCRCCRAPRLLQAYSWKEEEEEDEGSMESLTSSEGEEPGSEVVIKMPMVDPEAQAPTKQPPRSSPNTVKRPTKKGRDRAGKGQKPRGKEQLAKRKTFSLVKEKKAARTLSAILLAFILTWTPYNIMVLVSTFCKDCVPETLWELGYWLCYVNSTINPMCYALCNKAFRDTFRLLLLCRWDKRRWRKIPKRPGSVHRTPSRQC
# CHRM1 antagonist = human M1 muscarinic receptor antagonists, primary screen, CHO-K1 cells, Fluo-8 calcium fluorescence, 1536-well. inhibition, % at 3 µM. 360,000 tested, 1.3% active. Muscarinic acetylcholine receptor M1 (Homo sapiens), P11229. CHO-K1 hM1, ACh EC80 antagonist;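 active = percent inhibition above its own plate's cutoff, namely the mean of that plate's compound wells plus 3 SD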;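 note: peak over basal fluorescence ratio during 140 s after agonist addition; 0% = ACh EC80 plus DMSO and 100% = DMSO alone without agonist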
# CHRM1 agonist = human M1 muscarinic receptor agonists, primary screen, Fluo-8 calcium fluorescence, CHO-K1 cells, HTS; 360,000 tested, 0.33% active; activation, % at 3 µM; Muscarinic acetylcholine receptor M1 (Homo sapiens), P11229; CHO-K1 hM1, agonist mode; 0% DMSO, 100% acetylcholine EC100;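 active = activation above the run's mean compound activation plus 3 SD, cut at about 16% in these data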;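 note: peak over basal fluorescence ratio within a 140 s kinetic read after compound addition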
# CHO-K1 Ca antag = nonselective inhibitor or artifact in parental CHO-K1 cells; ATP-induced calcium, Fluo-8 fluorescence; inhibition, % at 3 µM; 360,000 tested, 0.6% active;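 active = inhibition above a per-plate cutoff, the plate's mean sample inhibition plus 3 SD, cut at about 24% in these data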;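 note: 0% = DMSO plus EC80 ATP and 100% = DMSO alone without ATP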
# CHO-K1 Ca PAM = nonselective calcium activators in parental CHO-K1 cells, primary screen, counter-screen for M1 PAM project, cell-based, Fluo-8 calcium fluorescence, full deck, 1536-well | activation, % at 3 µM | 360,000 tested, 0.02% active | ATP EC20; 0% at ATP EC20, 100% at ATP max;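 active = activation above the run cutoff, the mean activation of all test compounds plus 3 SD, cut at about 40% in these data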;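 note: peak over basal fluorescence ratio in a 140 s read after ATP addition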
# An asterisk follows results filed as active; . = not tested or not shown. Compounds with a hit are over-represented: about 2.3% of the library has one in this group of screens.
SMILES,CHO-K1 Ca ag,M1 PAM,CHRM1 antagonist,CHRM1 agonist,CHO-K1 Ca antag,CHO-K1 Ca PAM
CCC1CCCCN1C(=S)Nc1ccc(OC(F)F)cc1 (stereo not drawn),4,0,-2,-5,6,0
COc1ccc(CNS(=O)(=O)NCc2ccc(C)cc2)cc1OC,19*,1,7,-4,15,3
CCOC(=O)c1ccc2nc(NC(=O)C(C)C)sc2c1,0,-8,12,-1,2,15
Cc1ccccc1-c1cc2nc(NCc3ccccc3F)n(C)c(=O)c2s1,0,15,-19,-3,3,4
COC(=O)CCC(=O)NC(=S)Nc1ccccc1F,1,2,-8,-1,-7,10
O=C(NC1CCCCC1)C(c1cccnc1)N(CCc1ccccc1)C(=O)Cc1cccs1 (stereo not drawn),1,10,-11,-11,-12,30
CCOC(=O)C1CC(c2ccccc2)=NN1c1ccccc1 (stereo not drawn),0,-4,-7,-5,-15,9
O=C(NCC(c1ccco1)N1CCCC1)c1ccc(S(=O)(=O)Nc2ccccc2F)cc1 (stereo not drawn),3,-25,66*,-7,0,-4
Cc1cc(C(=O)N/N=C2\CC(=O)CC(C)(C)C2)c2ccccc2n1,0,1,5,-7,26*,-8
COCC(C)n1c(SC(C)C(=O)NC2CCCCC2C)nc2ccccc2c1=O (stereo not drawn),0,2,22,0,-4,9
Cc1cc(C)c(NS(=O)(=O)c2cccc3cccnc23)c(C)c1,0,2,-3,-3,27*,-15
CC(C)c1ccc(CN2CCC(Oc3ccc(C(=O)N4CCCC4)cc3)CC2)cc1,2,-23,81*,-4,3,-8
Cc1c(CCOC(=O)CC23CC4CC(CC(C4)C2)C3)sc[n+]1Cc1ccccc1,2,-22,99*,-5,1,16
Nc1c(C(=O)NCc2ccc3c(c2)OCO3)nnn1Cc1ccc(Br)cc1,18*,7,0,16*,-3,19
O=C(COc1ccc(Cl)cc1Cl)Nc1ccc(CN2CCCCC2)cc1,5,-35,21*,-14,-10,11
CN1CCN(C(=O)C23CC4CC(C2)CC(c2ccccc2)(C4)C3)CC1,1,-15,3,-13,-4,20
CC(C)=CCCC(C)NC(=O)NC1CCCCC1 (stereo not drawn),0,2,.,-3,25*,-9
C/C(CC(=O)Nc1c(C)cc(C)cc1C)=N\NC(=O)c1cnccn1,0,3,-4,-5,6,4
CCC(Sc1nncn1C)C(=O)Nc1nnc(-c2ccccc2Cl)s1 (stereo not drawn),0,4,-12,-8,-6,14
CCN(CC(=O)Nc1ccc(NC(C)=O)cc1)C(=O)CSc1ncnc2sc(C)c(C)c12,2,1,-7,-4,-7,12
Cc1cc([N+](=O)[O-])nn1CC(=O)Nc1cc(F)ccc1F,16*,4,-5,-5,0,-3
Cc1ccc(-c2csc(N(CCCN3CCOCC3)C(=O)c3ccco3)n2)cc1,5,-14,15,-7,-15,1
CC1(C(=O)NS(=O)(=O)c2ccccc2Cl)CCN1C(=O)C1(c2ccc(Cl)cc2)CCC1 (stereo not drawn),-1,4,-12,-4,48*,-15
CCn1c2ccccc2c2cc(NC(=O)COC(=O)c3cc(S(N)(=O)=O)c(Cl)cc3Cl)ccc21,2,12,-13,0,-6,10
CCc1ccc(NC(=S)NC2CC3CCCC(C2)N3Cc2cccs2)cc1 (stereo not drawn),4,-22,27*,1,6,-14
SMILES,CHO-K1 Ca ag,M1 PAM,CHRM1 antagonist,CHRM1 agonist,CHO-K1 Ca antag,CHO-K1 Ca PAM
NC(=O)c1ccsc1NC(=O)COC(=O)c1cnccn1,0,16,-4,4,12,-23
CC(C)(C)N1C(=O)c2ccc(C(=O)NCc3ccco3)cc2C1=O,1,8,-8,-2,0,8
N#CCCN(NC1=NS(=O)(=O)c2ccccc21)C(=O)c1ccccc1Br,0,8,-15,-3,-4,11
CC1CCc2nc3sc4c(c3c(N)c2C1)CCCC4 (stereo not drawn),0,-13,2,-12,0,12
CN(CCc1ccccc1)C(c1ccnc2ccccc12)c1nnnn1-c1ccc2c(c1)OCCO2 (stereo not drawn),0,.,.,.,26*,-7
CC1CCCN(S(=O)(=O)c2ccc(NC(=O)CN3CCN(C)CC3)cc2)C1 (stereo not drawn),0,-19,22*,-6,7,-2
COc1ccccc1C(CNC(=O)c1cccc(S(=O)(=O)NCc2ccccc2)c1)N(C)C (stereo not drawn),3,-18,50*,-2,8,-2
COc1ccc(C(c2nnnn2C(C)(C)C)N2CCN(C/C=C/c3ccccc3)CC2)cc1 (stereo not drawn),0,-25,29,-5,-9,3
Cc1cc(C)nc(/N=C(\N)Nc2ccc(CC(=O)OC(C)C)cc2)n1,37*,-30,59*,15,45*,-31
CC1CCN(CC(=O)Nc2ccccc2-c2ccccc2)CC1,-1,-34,33*,-12,-17,-11
CC1CCCC(C)N1C(=O)COC(=O)c1cc(F)c(F)cc1Cl (stereo not drawn),-1,-9,28*,-8,18,-9
O=C(Nc1ccc2c(c1)OCCO2)C(c1cc2ccccc2o1)N1CCN(C/C=C/c2ccccc2)CC1 (stereo not drawn),2,-25,36*,-3,-30,46*
Cc1ccc(NC(=O)CNc2cccc(S(=O)(=O)N3CCCCC3)c2)cc1F,12,-3,6,0,21,-15
COc1cc(C(C)=O)ccc1OCCCN1CCC(Cc2ccccc2)CC1,1,-23,44*,-1,-12,10
O=C(NCCc1ccc(Cl)cc1)c1ccc(CS(=O)Cc2ccccc2Cl)o1 (stereo not drawn),9,-18,37*,-2,-5,-1
NC(CSC(c1ccccc1)(c1ccccc1)c1ccc2c(c1)OCO2)C(=O)O (stereo not drawn),0,-7,2,-9,-19,25
Cc1ccc(S(=O)(=O)/N=c2\ccc(Cl)cn2C(F)F)cc1,2,9,-11,-4,-18,13
CCC(Sc1ccc(Cl)cc1)C(=O)Nc1nnc(-c2cccc([N+](=O)[O-])c2)s1 (stereo not drawn),1,5,-9,20*,-3,23
COc1cc2c(cc1OC)C(=O)N1[C@H]3c4ccccc4OC[C@@H]3[C@H](c3ccccc3)[C@]1(C)C(=O)N2,2,4,0,-4,-11,14

# Assay outcomes: PubChem, The Scripps Research Institute Molecular Screening Center
